Bioassay records (PubChem BioAssay)
D2 ag-1 – D2 dopamine receptor (human) agonism; P14416; HEK293 T-REx D2 cells, calcium flux agonist mode; activation, % at 2 µM; actives 0.53% (n = 340,000);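 active = activation over 3 SD above normal in the single-dose calcium agonist read, cut at about 30% in these data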
Target sequence (P14416 whole entry, looked up): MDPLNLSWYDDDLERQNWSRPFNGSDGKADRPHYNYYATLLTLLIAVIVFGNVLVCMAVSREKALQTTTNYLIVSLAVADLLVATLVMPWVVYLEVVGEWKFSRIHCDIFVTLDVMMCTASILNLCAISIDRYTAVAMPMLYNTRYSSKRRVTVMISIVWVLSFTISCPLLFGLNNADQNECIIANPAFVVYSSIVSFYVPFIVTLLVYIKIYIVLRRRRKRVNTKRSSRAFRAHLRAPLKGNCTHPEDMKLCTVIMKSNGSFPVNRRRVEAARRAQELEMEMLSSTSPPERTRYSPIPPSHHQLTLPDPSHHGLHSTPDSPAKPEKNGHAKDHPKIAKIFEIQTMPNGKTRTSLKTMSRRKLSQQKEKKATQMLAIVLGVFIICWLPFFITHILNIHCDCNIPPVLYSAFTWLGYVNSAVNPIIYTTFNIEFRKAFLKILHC
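Tetracycline-induced HEK293 Trex cells with D2 receptor force-coupled to calcium signaling, plated overnight at 30 C and loaded with no-wash calcium dye. Calcium flux read kinetically for 180 s after compound addition; responses flag agonists.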
D2 PAM-1 – positive allosteric modulators of human D2 dopamine receptor; DiscoveRx D2 beta-arrestin cells, luminescence, 90 min; 100% = 57 uM dopamine signal; potentiation, % (test concentration not listed); P14416; actives 0.23% (n = 360,000); AID 624464; in the data active = potentiation above about 50%; inconclusive = mostly about 30% to 49%
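PathHunter D2 cells, attached overnight at 37 deg C, received compound in DMSO plus dopamine at EC20 (50 nM final) for 90 min at 37 deg C. Beta-arrestin recruitment was read as luminescence after 1 h with detection reagent at ambient temperature.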
D2 antag – D2 dopamine receptor (human) antagonism | HEK293 TREx D2 cells, calcium flux, dopamine EC80 | inhibition, % at 10 µM | actives 2% (n = 340,000); in the data active = inhibition above about 30%; inactive = below that, where a call was filed
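Tetracycline-induced HEK293 T-REx cells expressing D2 force-coupled to calcium signalling were dye-loaded, exposed to compound for 180 s, then challenged with an EC80 of dopamine; calcium flux was followed kinetically for a further 180 s.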
D2 ag-2 – human D2 receptor agonism in beta-arrestin assay; actives 0.084% (n = 360,000); activation, % (no concentration beside the values); AID 624465; DiscoveRx PathHunter D2 beta-arrestin, luminescence, 90 min; 100% = 57 uM dopamine signal; P14416; in the data active = activation above about 40%; inconclusive = between about 15% and that limit
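DiscoveRx PathHunter D2 beta-arrestin cells (2,100/well) attached overnight, then compound-stimulated 90 min at 37 C in HBSS/10 mM HEPES/0.1% Tween-20 buffer; beta-galactosidase complementation read by luminescence after 1 h at ambient temperature. Dopamine 57 uM final (EC100) as control.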
D2 PAM-2 – D2 dopamine receptor (human) potentiation. P14416. HEK293 T-REx D2, calcium flux, EC20 dopamine potentiation. potentiation, % at 10 µM. actives 0.34% (n = 340,000). AID 485347;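 active = potentiation over 3 SD above the plate norm, cut at about 30% in these data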
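Potentiation of an EC20 dopamine calcium response is measured in a force-coupled, tetracycline-inducible Hek293 Trex D2 line. Compound-only kinetic reads over 180 s flag agonists before dopamine addition.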
D3 ag – confirmation of human D3 dopamine receptor agonists, beta-arrestin | shares compounds with D2 ag-1 | DiscoveRx D3 beta-arrestin cells, luminescence, 90 min | Potency, µM (doses to about 76.9 µM), actives largely listed as activators | actives 4% (n = 2,300); note: nearly all actives have a fitted effect of over 70% in size
D2 ag-3 – activates human D2 dopamine receptor in D3 counterscreen; Potency, µM (top dose mostly 76.9 µM), hits mostly activators; shares compounds with D2 ag-1; AID 720507; actives 5.9% (n = 2,300); DiscoveRx PathHunter D2 beta-arrestin, luminescence, 90 min; response scale: percent relative to full dopamine signal; note: nearly all actives have a fitted effect of over 70% in size
A number is an active result. Shown are actives, neighbours in structure and some others; about 2.4% of the full set was active somewhere. Unless noted, calls come from the whole dose curve; as a rule, active = well fitted activation curve with a large enough effect; inconclusive = small, poorly fitted or top-dose-only effect; inactive = flat fitted curve, though single readings scatter.

What do the screens show for `Cc1ccccc1NC(=O)C(C)OC(=O)CCC(=O)c1ccccc1` (centres undefined)?
D2 PAM-1: inactive; D2 ag-2: inactive

How did COc1cccc(-c2c(C(=O)N/N=C(\C)c3ccco3)nnn2-c2nonc2N)c1 do in these assays?
D2 ag-1: inactive; D2 PAM-1: inactive; D2 antag: inactive; D2 ag-2: inactive; D2 PAM-2: inactive

Results for C=CC[C@@H]1Cc2c(Br)ccc(Br)c2[C@@H](CC=C)N1 ?
D2 ag-1: inactive; D2 PAM-1: inactive; D2 antag: inactive; D2 ag-2: inconclusive; D2 PAM-2: inactive

How did COC(=O)c1ccccc1NC(=O)C1=CC(c2ccc(C)cc2)=NS(=O)(=O)N1C do in these assays?
D2 ag-1: inactive; D2 PAM-2: inactive

How did Cc1ccc(NC(=O)CN(C)C(=O)Cn2c(=O)oc3ccccc32)cc1 do in these assays?
D2 ag-1: inactive; D2 PAM-1: inactive; D2 antag: inactive; D2 ag-2: inactive; D2 PAM-2: inactive

Results for CCc1ccc(CN(C)C(=O)c2cc(S(=O)(=O)N3CCOCC3)ccc2N2CCCC2)cc1 ?
D2 ag-1: inactive; D2 PAM-1: inactive; D2 antag: inactive; D2 ag-2: inactive; D2 PAM-2: inactive

How did Cc1ccc(NC(=O)CSc2nc(-c3ccco3)cc(C(F)(F)F)n2)cc1 do in these assays?
D2 ag-1: inactive; D2 PAM-2: inactive

Results for CCOc1cccc(/C(O)=C2/C(=O)C(=O)N(Cc3cccnc3)C2c2ccco2)c1 (centres undefined) ?
D2 ag-1: inactive; D2 PAM-1: inactive; D2 antag: inactive; D2 ag-2: inactive; D2 PAM-2: inactive

How did CCN1C(=O)c2ccccc2Sc2ccc(C(=O)NCCCN3CCCCC3)cc21 do in these assays?
D2 ag-1: inactive; D2 PAM-1: inactive; D2 antag: inactive; D2 ag-2: inactive; D2 PAM-2: inactive

How did CCOC(=O)N1CCC(NC(=O)CCS(=O)(=O)c2ccc3c(c2)CCN3C(=O)CC)CC1 do in these assays?
D2 ag-1: 66; D2 PAM-1: inactive; D2 antag: 73; D2 ag-2: inconclusive; D2 PAM-2: inactive; D3 ag: inactive; D2 ag-3: inconclusive

How did CCn1nc(CC(=O)Nc2ccc(-n3cnnn3)c(C)c2)c2ccccc2c1=O do in these assays?
D2 ag-1: inactive; D2 PAM-1: inactive; D2 antag: inactive; D2 ag-2: inactive; D2 PAM-2: inactive

Results for O=C(CCN1CCN(c2ccccc2)CC1)NNC(=O)Cc1c(F)cccc1Cl ?
D2 ag-1: 79; D2 PAM-1: inactive; D2 antag: 60; D2 ag-2: inactive; D2 PAM-2: inactive; D3 ag: inconclusive; D2 ag-3: inactive

How did CC(C)C(=O)Nc1ccc2c(c1)nc(CCN1CCN(c3ccccc3)CC1)n2C do in these assays?
D2 ag-1: 61; D2 PAM-1: inactive; D2 antag: inactive; D2 ag-2: inactive; D2 PAM-2: inactive; D3 ag: inconclusive; D2 ag-3: inactive

How did COc1cccc(-n2cc(CNCc3cn(C)nc3-c3ccccc3F)cn2)c1 do in these assays?
D2 ag-1: 79; D2 PAM-1: inactive; D2 antag: 85; D2 ag-2: 66; D2 PAM-2: inactive; D3 ag: 6.3µM; D2 ag-3: 13µM

Results for O=C(O)/C(=C\c1cccc(F)c1)c1ccc(S(=O)(=O)N2CCCCC2)s1 ?
D2 ag-1: inactive; D2 PAM-1: inactive; D2 antag: inactive; D2 ag-2: inactive; D2 PAM-2: inactive

How did CCC(=O)N1CCc2cc(S(=O)(=O)N3CCCCCC3)ccc21 do in these assays?
D2 ag-1: 37; D2 PAM-1: inactive; D2 antag: 31; D2 ag-2: inactive; D2 PAM-2: inactive; D3 ag: inactive; D2 ag-3: inactive

What do the screens show for `O=C(Cn1ccn(-c2ccc(F)cc2)c(=O)c1=O)Nc1ccc(F)cc1`?
D2 ag-1: inactive; D2 PAM-2: inactive

What do the screens show for `CC1(C)C2([N+](=O)[O-])CN3CC1([N+](=O)[O-])CN(C2)C3c1ccc(O)c(O)c1` (centres undefined)?
D2 ag-1: inactive; D2 PAM-1: inactive; D2 antag: inactive; D2 ag-2: inactive; D2 PAM-2: inactive; D3 ag: inactive; D2 ag-3: inactive

What do the screens show for `CN(C)S(=O)(=O)c1ccc(NC(=O)CN2CCN(c3ccccn3)CC2)cc1`?
D2 ag-1: 65; D2 PAM-1: inactive; D2 antag: 30; D2 ag-2: inconclusive; D2 PAM-2: inactive; D3 ag: 1.4µM; D2 ag-3: inconclusive

How did COc1ccc(-c2nn3c(=O)cc(CN4CCN(C(=O)Nc5ccc(C)c(Cl)c5)CC4)nc3s2)cc1 do in these assays?
D2 PAM-2: inactive

How did Fc1ccc2c(c1)Sc1ccc(Cl)cc1CC2N1CCN(CCC2OCCO2)CC1 (centres undefined) do in these assays?
D2 PAM-1: inactive; D2 ag-2: inactive

How did O=C(NCCCN1CCCC1=O)C(=O)NCC1OCCN1S(=O)(=O)c1cc(F)ccc1F (centres undefined) do in these assays?
D2 PAM-1: inactive; D2 ag-2: inactive

How did COc1ccc(S(=O)(=O)NCC(c2ccc3c(c2)OCO3)N2CCN(c3ccccc3)CC2)cc1 (centres undefined) do in these assays?
D2 ag-1: 66; D2 PAM-1: inactive; D2 antag: 73; D2 ag-2: inconclusive; D2 PAM-2: inactive; D3 ag: inactive; D2 ag-3: 11µM

Results for CCc1nc2ccc(C(=O)NCCCN3CCCC3=O)cn2c1N(CC)Cc1cccc(Br)c1 ?
D2 PAM-1: inactive; D2 ag-2: inactive

Results for O=C(C1CCC(CNS(=O)(=O)c2cccc3cccnc23)CC1)N1CCCC1 (centres undefined) ?
D2 ag-1: inactive; D2 PAM-1: inactive; D2 antag: inactive; D2 ag-2: inactive; D2 PAM-2: inactive

What do the screens show for `Cc1ccccc1OCCC(=O)OCC(=O)NNC(=O)c1cccs1`?
D2 PAM-1: inactive; D2 ag-2: inactive; D3 ag: inactive; D2 ag-3: inactive

How did CC(=O)Nc1ccc(NC(=O)C(Cc2ccccc2)NS(=O)(=O)c2ccc3c(c2)oc(=O)n3C)cc1 (centres undefined) do in these assays?
D2 ag-1: inactive; D2 PAM-2: inactive

How did O=C(C1=C(O)C(=O)N(c2nc3ccc(Cl)cc3s2)C1c1ccco1)c1ccco1 (centres undefined) do in these assays?
D2 ag-1: inactive; D2 PAM-1: inactive; D2 antag: inactive; D2 ag-2: inactive; D2 PAM-2: inactive
